In the library only some 1.7% were active in any assay of this set; here they are far more common.
hERG WT inh – qHTS for Inhibitors of KCHN2 3.1: Wildtype qHTS. Voltage-gated inwardly rectifying potassium channel KCNH2 (Homo sapiens), Q12809. U2OS, BacMam KCNH2, thallium flux FluxOr; hits give low values. activity change, % at 1.84 µM. 340,000 compounds, 0.37% hits. AID 720551, 2013;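 active = maximum activity change below -70%; inconclusive = maximum activity change between -70% and -50%; inactive = maximum activity change above -50%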
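U2OS cells were transduced with wild-type KCNH2 virus (2.03 x 10^8 / mL) for 4 h at room temperature, then cultured overnight at 37 C. Thallium flux was read with FluxOr dye. Rate constants were normalized to DMSO controls.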
KCNH2 3.1 block – qHTS for Inhibitors of KCHN2 3.1: Mutant qHTS | activity change, % (tested at about 1.8 µM) | AID 720553, 2013 | U2OS KCNH2 3.1, thallium flux FluxOr; hits give low values | Potassium voltage-gated channel subfamily H member 2, brain isoform KCNH2 3.1 (human) | 340,000 compounds, 0.95% hits;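 active = maximum activity change below -70%; inconclusive = maximum activity change from -70% to -50%; inactive = maximum activity change above -50%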;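 also: thallium influx rate constant from kinetic fluorescence after stimulation buffer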
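Channel expression came from 3.1 mutant virus (1.77 x 10^8 /mL) applied to suspended U2OS cells for 4 h. Flux was tracked with FluxOr dye plus Red40 quencher, and kinetic rate constants normalized to controls.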
Giardia kill – Small Molecules that selectively kill Giardia lamblia: qHTS | Giardia lamblia trophozoite viability | activity change, % at 7.66 µM, hits read low | 340,000 compounds, 0.15% hits; in the data active = activity change below about -80%; inconclusive = between about -30% and that limit;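 also: parasites exposed to compound for two days anaerobically before the ATP read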
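Trophozoite viability was measured as ATP-dependent luminescence, read 15-30 min after reagent addition. Before that, parasites at 100 cells/well were exposed to compounds for 48 h, anaerobically, at 37 deg C.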
USP1 inh – Inhibitors of USP1/UAF1: Primary Screen; AID 743255, 2014; Ubiquitin carboxyl-terminal hydrolase 1 (Homo sapiens), O94782; 390,000 compounds, 0.23% hits; recombinant USP1/UAF1, Ub-Rhodamine cleavage fluorescence; Potency, µM (highest dose often 57.1 µM), for inactives: at the top dose activity change, negative = inhibition, usual class: inhibitors; active = well fitted inhibition curve with a large enough effect; inconclusive = small, poorly fitted or top-dose-only effect; inactive = no such curve, though single readings can be large or run the other way; also: potency is read from the fitted curve at half-maximal effect; nearly all actives have a fitted effect of over 60% in size
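Step one: compound is pinned into 1nM USP1/UAF1 in HEPES pH 7.8 buffer with TCEP. Step two: 15 min room-temperature incubation. Step three: Ub-Rho (150nM final) starts cleavage, tracked by fluorescence over six one-minute reads.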
Coupling enz – qHTS Assay for Inhibitors of Fructose-1,6-bisphosphate Aldolase from Giardia Lamblia: Coupling assay counterscreen; activity change, negative = inhibition, % at 58.2 µM, hits read low; coupling enzyme system counterscreen, AmpLite Red fluorescence; 290,000 compounds, 0.67% hits; in the data active = activity change below about -30%
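Activity here indicates interference with the coupling reaction, not aldolase inhibition. Compounds at 57.5 uM final met coupling enzymes for 10 min at RT; substrate and AmpLite Red detection followed, with a 525/598 nm fluorescence read after 20 min.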
* hit, by the source's call; ? = inconclusive; . = no result given. % is scaled to controls: 0 for no effect and ±100 for the full control effect.

SMILES	hERG WT inh	KCNH2 3.1 block	Giardia kill	USP1 inh	Coupling enz
CNCc1ccccc1Sc1ccc(O)c(O)c1	5	-11	7	-5%	-40*
Oc1sc(C=Nc2ccc(F)cc2)c2ccccc12	-17	-22	-11	32µM*	5
O=C(/C=C/c1ccc([N+](=O)[O-])cc1)NCc1ccccn1	7	-3	-1	1%	3
Cc1cc(S(=O)(=O)N2CCN(c3c(C)cccc3C)CC2)ccc1F	-4	23	16	-18%	-9
O=c1oc2ccccc2cc1-c1nc2c(s1)CCc1ccccc1-2	-4	-28	3	-24%	-81*
NC(=O)c1c(NC(=O)c2ccccc2)sc2c1CCN(Cc1ccccc1)C2	6	2	?	8.9µM*	2
CC(=O)c1ccc(NC(=O)c2ccc3c(=O)n4c(nc3c2)CCCCC4)cc1	-7	4	20	-22%	.
COc1cc2c(c(OC)c1OC)C(c1ccc(O)cc1)CC(=O)O2 (configuration not stated)	-25	9	-5	?	-32*
COc1cc(OC)c(NC(=O)Nc2ccc3c(c2)N(C)C(=O)c2ccccc2S3)cc1Cl	.	.	.	-8%	.
O=C(CCN1CCCCC1)N/N=C/c1ccc(Br)cc1	3	-75*	-10	-10%	1
Cc1ccccc1NC(=O)CSc1nc(-c2ccco2)nc2cc(=O)[nH]n12	.	.	.	-23%	.
CC(NC(=O)c1ccco1)C(=O)OCC(=O)c1ccc(Cl)s1 (configuration not stated)	-224*	-4	-16	-18%	2
O=C(Nc1cccc(NC(=O)c2cccnc2)c1)c1cccnc1	2	-6	2	-12%	-1
Cc1ccc(N(C)C(=O)C2CCCN2S(=O)(=O)c2cccc3nsnc23)cc1 (configuration not stated)	-1	-1	-1	-16%	5
Cn1c(-c2ccccc2)cc(=O)c2ccccc21	10	-6	2	-2%	0
CCOC(=O)N1CCN(C(=O)NC2CCCCC2)CC1	2	-71*	5	-6%	1
CCOc1cc(N2CCOCC2)c(OCC)cc1NC(=O)Cc1cccc(OC)c1	5	-10	-4	-6%	-1
CC(C)c1nnc(NC(=O)CC(C)c2ccccc2)s1 (configuration not stated)	-14	-13	-26	-4%	-2
CCn1c(C)nc2cc(-c3nc4n(n3)Cc3ccccc3-4)ccc21	3	-3	-105*	?	-15
C=CCn1c(N)c(C(=O)Nc2ccc(C)c(C)c2)c2nc3ccccc3nc21	-7	-2	-1	-17%	5
COc1ccccc1CNC(=O)CCC1N=C2c3ccccc3N=C(SCC(=O)Nc3ccc(N(C)C)cc3)N2C1=O (configuration not stated)	.	.	.	-4%	.
O=C(O)c1ccc2nc(-c3ccco3)c(-c3ccco3)nc2c1	-3	-1	-3	-26%	-35*
CN=c1c([N+](=O)[O-])nn(-c2ccc3c(c2)OCCO3)n1O	-5	-2	?	-9%	-12
CC1=CC(C)(C)N(C(=O)CSc2ncn[nH]2)c2ccccc21	-9	-78*	-1	1%	5
CCN1/C(=C/C(C)=O)Sc2ccc(OC)cc21	-26	-10	-1	-14%	-29
SMILES	hERG WT inh	KCNH2 3.1 block	Giardia kill	USP1 inh	Coupling enz
COc1ccc(CNCCC(c2ccc(OC)cc2)c2ccccc2OC)cc1 (configuration not stated)	-33	-72*	13	-20%	-1
Oc1sc(C=Nc2ccccc2)c2ccccc12	-14	-9	-6	28µM*	-7
O=C(Nc1nnc(-c2ccco2)o1)c1ccc([N+](=O)[O-])s1	-4	4	-81*	-20%	2
Cc1cc(NC(=O)CCC(=O)N(C(C(=O)NC(C)(C)C)c2ccccc2Cl)C(C)(C)C)no1 (configuration not stated)	8	-165*	-12	-7%	-2
COc1ccc(-c2coc3cc(O)ccc3c2=O)c(O)c1O	.	.	.	.	-13
O=C(CSc1nc2ccc(N3CCOCC3)cc2c(=O)n1CCc1ccccc1)NCC1CCCO1 (configuration not stated)	-3	4	16	-10%	-31*
CC(Sc1nnc(C(F)(F)F)n1C)C(=O)Nc1ccc(N2CCOCC2)cc1 (configuration not stated)	-140*	-186*	19	-5%	.
CC1CC(C)(C)NCc2ccccc21 (configuration not stated)	14	-89*	1	-17%	2
Cc1nn(-c2ccccn2)c2c1-c1nc(N3CCOCC3)ncc1CC2	-2	-14	-2	7%	-39*
Cc1ccc(-c2cc(NC(=O)C(C)Oc3ccccc3F)on2)cc1 (configuration not stated)	.	.	.	-2%	.
COc1ccc(NC(=O)/C=C/c2ccc(OC(F)F)cc2)cn1	4	-75*	-7	-13%	-4
O=[N+]([O-])c1nn(-c2ccccc2)n(O)c1=NCCc1ccccc1	17	17	?	-21%	3
CC(C)NC(=O)Nc1ccc2c(c1)C(=O)N([C@H](C)CO)C[C@H](C)[C@@H](CN(C)C(=O)NC(C)C)O2	4	-2	-15	-2%	.
Cc1ccc(N2CC(NC(=O)C(=O)c3c[nH]c4ccccc34)CC2=O)cc1 (configuration not stated)	.	.	.	-20%	.
COc1cc(OC)c(OC)cc1/C=C1\Oc2cc(OCC(=O)N3Cc4ccccc4C[C@H]3C(=O)O)ccc2C1=O	1	1	-13	14µM*	2
COc1cc(CNC2CCCCCC2)cc(OC)c1OC	-10	-15	-4	-13%	-1
CCn1cc(C(=O)NCCc2ccccc2)c(=O)c2cc(S(=O)(=O)N(C)C3CCCCC3)ccc21	.	.	.	-13%	.
CN(C)c1ccc(CC2C(=O)Nc3ccccc32)cc1 (configuration not stated)	8	-7	7	-20%	-39*
COc1cccc(NC(=O)CN2CCN(CC(=O)Nc3ccc(F)cc3)CC2)c1	-38	-85*	-11	-22%	0
COc1ccc(-c2nc3c(=O)n(C)c(=O)nc-3n(C)n2)cc1	.	.	-99*	.	.
COC(=O)c1ccccc1N(Cc1ccccc1)S(C)(=O)=O	-10	-5	-13	7%	0
Cc1ccc(-c2cc(=O)c3cc(F)ccc3[nH]2)cc1	5	-14	-8	-27%	1
COc1cc2c(c(OC)c1OC)-c1ccc(NCc3ccccc3)c(=O)cc1C(NC(C)=O)CC2 (configuration not stated)	-5	0	.	-17%	.
COc1cccc(F)c1C(=O)NC(=O)Nc1ccc2nc(C)oc2c1	4	0	10	?	-31*

Compound activity deposited in PubChem by National Center for Advancing Translational Sciences (NCATS).
